MITF act = MITF TRPM1 promoter activation in melanoma cells; SK-MEL-5 TRPM1-promoter luciferase, 24 h; % of positive control, neutral wells = 0; activation, % at 12.5 µM; 300,000 tested, 0.75% active; AID 588334;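 active = mean activation of at least 80% with every replicate also reaching 80%; inconclusive = mean reaches 80% but some replicate falls short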;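 note: 0% = neutral control wells and 100% = parthenolide positive control wells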
HSF1 inhib = HSF1 inhibition. NIH3T3-HGL HSE-luciferase, MG132-induced, luminescence 8 h; stronger effect = lower value. activity change, negative = inhibition, % at 7.5 µM (by protocol). 300,000 tested, 0.77% active. AID 2098;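 active = more than half of replicate wells show activity change below -50%, luminescence cut by over half; inconclusive = some wells, but at most half, below -50%; inactive = no replicate well below -50%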;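 note: luciferase reports HSF-1 transcriptional activity via heat shock element; 0% = median of DMSO wells and -100% = zero luminescence signal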
esBAF inh = SWI/SNF esBAF complex inhibition; mouse ES cells, Bmi1-luciferase knock-in reporter, 24 h; 100% = twice the neutral-well signal; reporter increase, % at 12.5 µM; 350,000 tested, 2% active; in the data active = activation above about 40%; inconclusive = no clear call, values can overlap the other calls;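 note: 0% = median of the plate's neutral control wells and 100% = double that signal; a rise in the Bmi1 reporter signal indicates esBAF inhibition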
Wnt bcat act = activators of Wnt/beta-catenin signaling. Wnt/beta-catenin reporter cell assay, activator, plate reader. activation, % at 9.35 µM. 300,000 tested, 1.2% active; in the data active = activation above about 30%, passing the limit was not always enough; inconclusive = no clear call, values can overlap the other calls;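 note: 0% = neutral control wells and 100% = positive control wells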
HSF-1 act = increases HSF-1 driven luciferase reporter signal | activation, % at 9 µM | AID 504408 | 300,000 tested, 1.7% active | NIH3T3-HGL HSF-1 luciferase reporter, MG132, 8 h; 100% = twice DMSO control signal;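 active = mean replicate activation of at least 50% with a set share of replicates each reaching 50%; inconclusive = only one of those two conditions met; inactive = mean below 50% and too few replicates reaching it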;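 note: 0% = median of the neutral control wells and 100% = twice that signal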
The depositor's hits bear a star; ? = inconclusive; . = no result shown. A selection: hits, their analogues and other compounds. The true share with any hit is near 3.8%.

SMILES	MITF act	HSF1 inhib	esBAF inh	Wnt bcat act	HSF-1 act
CSc1ccccc1NC(=O)COc1ccccc1Cl	3.6	11.1	23.0	.	-0.2
CC(NC(=O)COC(=O)CCc1nc(=O)c2ccccc2n1C)c1ccccc1 (stereo not drawn)	5.1	-8.1	.	1.2	2.4
O=C1/C(=C\c2ccco2)CCC/C1=C\c1ccco1	43.6	13.8	76.9*	.	17.4
COc1cccc2cc(NC(=O)C3CCCCC3)c(=O)oc12	110.4*	10.6	22.9	.	-3.5
N/C(=N\OC(=O)c1cccs1)c1cccc(Br)c1	70.0	27.6	21.9	44.4*	26.5
CCOc1ccc(NC(=O)COC(=O)C2(C)CC2(Cl)Cl)c([N+](=O)[O-])c1 (stereo not drawn)	13.6	-53.3*	.	-7.7	-62.3
Cc1cc(C)c2c(n1)sc1c(=O)n(CC(=O)c3ccccc3)cnc12	.	7.3	46.7*	?	17.5
O=C(C[C@H]1CC[C@@H]2NC[C@@H](O)COC[C@H]2O1)NCc1ccc2c(c1)OCO2	.	.	3.7	.	.
CC1=C(C(=O)Nc2ccc(C)cc2)C(c2ccc(C)o2)C2=C(CC(C)(C)CC2=O)N1 (stereo not drawn)	9.4	-62.2*	-3.3	.	-70.9
O=C(Nc1nnc(C2CCCO2)s1)c1cccs1 (stereo not drawn)	4.3	-1.5	?	.	10.7
COC(=O)c1ccc(COc2ccc(/C=N/N3CCN(C)CC3)cc2)cc1	50.3	-14.1	.	-2.1	-6.6
C[C@H]1CN([C@@H](C)CO)C(=O)Cc2cc(NC(=O)Nc3ccc(F)cc3)ccc2O[C@H]1CN(C)Cc1ccc(Oc2ccccc2)cc1	.	.	-0.6	.	.
Cc1ccccc1C(=O)c1cccn1CC(=O)NCc1ccc(Cl)cc1	-1.5	12.8	15.8	-1.3	3.0
C[C@H](CO)N1C[C@H](C)[C@H](CN(C)Cc2ccc3c(c2)OCO3)Oc2ccc(NC(=O)Nc3ccc(F)cc3)cc2C1=O	.	.	-10.9	.	.
COc1ccccc1-c1cc(C(=O)NCCc2ccccc2)no1	.	20.4	60.2*	26.6	19.2
Cc1cccc(/C=C2\CCC(=C3SCCCS3)C2=O)c1	-33.9	-21.9	-72.9	-1.6	-25.8
CCC(=O)N1CCc2nc(-c3ccccc3)sc2C1	84.0*	6.5	46.3*	13.2	19.0
Cn1c(CCC(=O)OCC(=O)Nc2ccc(Oc3ccccc3)cc2)nc(=O)c2ccccc21	18.2	17.2	0.0	-8.0	55.3*
CCN(CC)C(=O)Sc1cccc2cccnc12	-13.1	4.1	2.3	0.5	2.0
C=C(C(=O)c1ccccc1)C(C)C(=C)C(=O)c1ccccc1	-94.1	59.2	.	-13.4	78.5*
O=C(C[C@@H]1CC[C@@H]2[C@H](COC[C@@H](O)CN2C(=O)c2ccc3c(c2)OCO3)O1)NCCN1CCCCC1	.	.	-3.0	.	.
CN1C[C@@H]2[C@H](c3ccccc31)[C@H](CO)N2C(=O)CN1CCOCC1	.	.	-2.3	.	.
Cc1noc(C)c1NC(=O)NCC[C@@H]1CC[C@@H](NC(=O)c2ccncc2)[C@H](CO)O1	.	.	1.7	.	.
O=C(COc1ccc2ccccc2c1)N1CCCC1	44.5	9.4	26.3	36.5*	9.8
C[C@@H]1CN([C@H](C)CO)C(=O)Cc2cc(NS(C)(=O)=O)ccc2O[C@H]1CN(C)S(=O)(=O)c1cccs1	.	.	-2.0	.	.
SMILES	MITF act	HSF1 inhib	esBAF inh	Wnt bcat act	HSF-1 act
O=C(Nc1ccccc1)C1=C[C@@H](C2CC2)C[C@@H](OCCCCO)O1	35.7	-1.8	66.9*	?	-0.5
COC(=O)c1ccc(NC(=O)COC(=O)C2CCC2)cc1	7.5	-2.2	0.8	0.1	5.0
O=c1[nH]c(COc2ccc(Cl)cc2Cl)nc2ccccc12	79.1	56.7	73.3*	-2.4	84.8*
C=CCOC(=O)Cn1cnc2c(sc3nc(C)cc(C)c32)c1=O	56.6	14.0	37.4	27.2	47.4
C[C@@H]1CN([C@H](C)CO)C(=O)Cc2cc(NC(=O)NC3CCCCC3)ccc2O[C@@H]1CN(C)C(=O)NC1CCCCC1	.	.	0.7	.	.
COc1ccc(-c2cn3cc(Cl)ccc3n2)cc1OC	37.7	36.5	69.1*	14.6	64.0*
CC(C)OC(=O)N(C)C[C@H]1OCc2ccccc2-c2ccccc2C(=O)N([C@@H](C)CO)C[C@@H]1C	.	.	-4.6	.	.
O=c1[nH][nH]c(=O)c2c(NS(=O)(=O)c3ccccc3)cccc12	32.8	7.0	46.2*	12.4	29.3
C[C@H]1CN([C@@H](C)CO)C(=O)c2cccc(NC(=O)c3cnccn3)c2O[C@@H]1CN(C)Cc1ccccc1	.	.	-6.7	.	.
O=C(NC1CCCC1)C(c1ccncc1)N(C(=O)c1ccco1)c1ccc(Cl)cc1 (stereo not drawn)	-8.2	15.5	5.4	-0.8	?

From PubChem BioAssay
